# Assay results reported in PubChem BioAssay (NCATS).
# Activity calls are given as the source filed them. The rule behind the calls is not given here.
# Tested on: HIV-1 nucleocapsid protein NCp7 (binding to TG oligonucleotide)
# Test: HIV Nucleocapsid (AID 346);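 note: potency is for inhibitors that block NC binding and lower polarization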
# Settings: HIV-1 NC / fluorescein-TGTGTGTG probe, fluorescence polarization
# Method in brief: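 NCp7 100 nM + fluorescein TG4xF 10 nM; Hepes pH 7.5/250mM NaCl/1uM ZnCl2/0.004% PEG 20000; 1 hr RT; FP, 45 s exposure; oligo-only wells as negative control.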
# Potency is the fitted concentration of half-maximal effect.
row,SMILES,Potency
1,COc1ccccc1-c1nc(Nc2ccncc2)c2ccccc2n1,> 20 µM (inactive)
2,CNc1ccnc(-c2ccccc2C(F)(F)F)n1,> 20 µM (inactive)
3,COCCn1c(=O)c(-c2ccccc2)nc2cnc(Oc3cccc(Cl)c3)nc21,> 20 µM (inactive)
4,CCNc1ncc2nc(-c3cn(C)c4ccccc34)c(=O)n(Cc3cccs3)c2n1,> 20 µM (inactive)
5,CC(=O)N1CCC2(CC1)CCN(c1ncccn1)CC2,> 20 µM (inactive)
6,CC(=O)N1CCC2(CC1)CCN(c1ccncc1)CC2,> 20 µM (inactive)
7,O=C(c1cccc(F)c1)N1CCC2(CC1)CN(Cc1ccccc1)C2,> 20 µM (inactive)
